# Screening results from PubChem.
# Vc quorum ag – inducers of Vibrio cholerae quorum light production without autoinducers, primary screen, BH1578 luxS cqsA deficient, single point; V. cholerae BH1578 lux reporter, luminescence, 6 h; activation, % at 18.7 µM; hit rate 0.16% among 350,000; in the data active means activation mostly above about 9.7%, no sharp cut-off
# Mtb FBA inh – Mtb FBA enzyme inhibitors, primary screen, biochemical, fluorescence, strain H37Rv; purified M. tuberculosis FBA, fluorescence read-out; inhibition, % at 1 µM; hit rate 2.3% among 360,000; AID 588726, 2011;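 further: 0% = vehicle and 100% = reference inhibitor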
# Target sequence (P9WQA3 whole entry, looked up): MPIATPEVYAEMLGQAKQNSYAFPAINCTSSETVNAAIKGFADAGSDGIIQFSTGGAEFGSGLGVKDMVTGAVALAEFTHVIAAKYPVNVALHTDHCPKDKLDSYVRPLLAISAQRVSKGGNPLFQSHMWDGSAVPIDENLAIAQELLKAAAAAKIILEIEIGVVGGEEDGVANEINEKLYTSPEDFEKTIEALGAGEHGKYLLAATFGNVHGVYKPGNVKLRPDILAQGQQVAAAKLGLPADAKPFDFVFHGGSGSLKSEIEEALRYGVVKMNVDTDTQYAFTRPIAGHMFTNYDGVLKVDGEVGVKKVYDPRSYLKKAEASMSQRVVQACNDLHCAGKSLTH
# BioA inh – M. tuberculosis BioA enzyme inhibitors, primary screen, biochemical, plate reader, single point, HTS | purified M. tuberculosis BioA enzyme | inhibition, % at 9.99 µM | hit rate 0.096% among 360,000 | AID 602481, 2012; in the data active means inhibition above about 40%
# GDH-TPI counter-1 – GDH-TPI coupling enzyme inhibitors, primary screen, artefact control for M. tuberculosis FBA inhibitor project, biochemical, absorbance, full deck; AID 588335, 2011; inhibition, % at 4.8 µM; hit rate 1.2% among 360,000; GDH-TPI coupled enzyme counterscreen, NADH absorbance; in the data active means inhibition above about 30%;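 further: 0% = DMSO wells and 100% = wells lacking the enzyme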
# Mtb FBA confirm – M. tuberculosis aldolase blockers, biochemical, fluorescence, strain H37Rv, confirmation; shares compounds with Mtb FBA inh; purified M. tuberculosis FBA, fluorescence read-out; inhibition, % at 1 µM; hit rate 78% among 5,600; AID 651616, 2012;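 further: 0% = vehicle wells and 100% = reference inhibitor wells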
# GDH-TPI counter-2 – GDH-TPI coupling enzyme inhibitors, artefact control for M. tuberculosis FBA inhibitor project, biochemical, fluorescence, high throughput | shares compounds with Mtb FBA inh | GDH-TPI coupled enzyme counterscreen | inhibition, % at 1 µM | hit rate 81% among 5,600 | AID 652141, 2013; in the data active means inhibition above about 10%
# An asterisk follows results filed as active; i = inactive; x = no result shown; + = active, no number. Rows were chosen to be rich in hits. Some 3% of all compounds tested hit in one or more screens of this group. Unless noted, no stated cut-off is given here; in the data, active means inhibition above about 27%; inactive means the rest.
SMILES,Vc quorum ag,Mtb FBA inh,BioA inh,GDH-TPI counter-1,Mtb FBA confirm,GDH-TPI counter-2
c1ccc(-c2noc(-c3cccc4ccccc34)n2)nc1,-1,46*,1,-4,+,+
CO[C@@H]1CN(C)C(=O)c2ccc(NC(=O)Cc3ccccc3)cc2OC[C@H](C)N(C(=O)c2ccccc2F)C[C@H]1C,x,x,1,x,x,x
CN(CCOc1ccc(Cl)cc1)C(=O)c1cc(-c2ccco2)nc2ccccc12,-1,37*,-1,7,174*,127*
CC(=O)Nc1ccc(S(=O)(=O)Nc2nc3ccccc3nc2Nc2ccc3ccccc3c2)cc1,0,11,0,14,x,x
COCC(=O)N1C[C@@H](C)[C@@H](OC)CN(C)C(=O)c2cc(NC(=O)c3ccc(F)cc3)ccc2OC[C@@H]1C,x,x,-3,x,x,x
C[C@H]1CN([C@@H](C)CO)C(=O)c2cc(NC(=O)C3CC3)ccc2O[C@H]1CN(C)Cc1ccc(Cl)c(Cl)c1,x,x,-2,x,x,x
CCOc1cc(S(=O)(=O)NC2CC2)c(OCC)cc1-n1cnnn1,i,34*,-1,-5,184*,159*
COc1ccc(/C=N/NC(=O)CN2CCSCC2)c(OC)c1,0,1,6,16,x,x
C=CCOc1cccc(/C=N/NC(=O)C(=O)NCc2ccco2)c1,i,-2,x,18,x,x
CCc1cc(=O)oc2cc(C)cc(OC(C)C(=O)NCCCN3CCOCC3)c12 (stereo unspecified),0,59*,-1,4,85*,60*
CCOc1ccc2oc(-c3ccccc3)c(C(=O)N3CCN(C)CC3)c2c1,6,71*,0,21,92*,58*
COc1ccc(S(=O)(=O)Nc2c(C(=O)O)[nH]c3ccc(OC)cc23)cc1,i,27*,-1,3,+,+
CC(C)CCNC(=O)COc1ccc2c(c1)C(=O)CC(C)(C)O2,i,50*,x,12,+,+
Cc1ccc(S(=O)(=O)N[C@H]2C=C[C@@H](CC(=O)NCCN3CCCCC3)O[C@@H]2CO)cc1,x,x,0,x,x,x
O=c1c(-c2nnc(SCc3ccc(Cl)cc3Cl)o2)cccn1Cc1ccccc1,i,52*,-2,20,43*,23*
COc1ccccc1-c1nc(C(N)=O)c2[nH]c(=O)n(-c3cccc(C)c3)c2n1,0,48*,x,29,+,195*
Cc1noc(C)c1S(=O)(=O)N(C)C[C@H]1Oc2c(cccc2N(C)C)C(=O)N([C@@H](C)CO)C[C@H]1C,x,x,-1,x,x,x
Cc1ccc(-c2nc3cc(NS(=O)(=O)c4ccc(C)cc4)ccc3o2)cc1,0,33*,1,14,45*,28*
CC(C)C#Cc1cnc2c(c1)C(=O)N([C@H](C)CO)C[C@H](C)[C@H](CN(C)C(=O)Nc1cccc(F)c1)O2,x,x,-1,x,x,x
CCNC(=S)N/N=C/c1ccc(OCCOc2ccccc2C)cc1,0,-1,-1,15,x,x
O=C(Nc1nc(-c2ccc(S(=O)(=O)N3CCOCC3)cc2)cs1)c1ccccc1,2,0,x,12,x,x
O=C(O)CN(c1ccccn1)S(=O)(=O)c1ccc(Cl)cc1,i,35*,-5,11,39*,36*
O=C(C[C@H]1C[C@@H]2c3cc(NC(=O)Nc4ccccc4F)ccc3O[C@@H]2[C@H](CO)O1)NCc1ccc2c(c1)OCO2,x,x,1,x,x,x
COC(=O)[C@H](Cc1ccccc1)NC(=O)NC(C)CCc1ccccc1 (stereo partly specified),i,77*,-1,3,+,+
Cc1noc(C)c1S(=O)(=O)Nc1ccc2c(c1)C(=O)N([C@@H](C)CO)C[C@H](C)[C@@H](CN(C)C(=O)Nc1ccc(F)cc1)OCCCC[C@@H](C)O2,x,x,1,x,x,x
SMILES,Vc quorum ag,Mtb FBA inh,BioA inh,GDH-TPI counter-1,Mtb FBA confirm,GDH-TPI counter-2
CCn1cc(C(=O)NCC2CCCO2)c2cc(OC)c(OC)cc2c1=O (stereo unspecified),5,-2,x,11,x,x
C[C@@H]1CN([C@@H](C)CO)C(=O)c2cc(NC(=O)Cc3ccccc3)ccc2O[C@@H](C)CCCCO[C@H]1CN(C)Cc1ccc2c(c1)OCO2,x,x,-1,x,x,x
C=CCn1c(=N)c(C#N)cc2c(=O)n3ccccc3nc21,-1,51*,x,2,128*,111*
O=C(NC1CCCCC1)c1ccc2ccccc2c1,-1,0,-1,2,x,x
Cc1c(N2C(=O)CSC2c2ccccc2)c(=O)n(-c2ccccc2)n1C (stereo unspecified),0,2,0,-6,x,x
N=c1c(C(=O)NC2CCCCC2)cc2c(=O)n3ccccc3nc2n1Cc1ccccc1,0,55*,2,0,167*,134*
Cc1noc(C)c1S(=O)(=O)N(C)C[C@@H]1Oc2ccc(NS(=O)(=O)c3ccccc3)cc2C(=O)N([C@H](C)CO)C[C@@H]1C,x,x,-1,x,x,x
CCCC(=O)NC(c1cccs1)c1cc([N+](=O)[O-])c2cccnc2c1O (stereo unspecified),0,-10,0,10,x,x
Cc1cc(C)n2cc(COc3ccccc3)nc2n1,i,71*,x,7,83*,61*
CCN(CC)C(=O)COc1cc(C)cc2oc(=O)c3c(c12)CCCC3,i,81*,3,13,61*,43*
COCC#Cc1ccc2c(c1)O[C@@H](CN(C)C)[C@@H](C)CN([C@H](C)CO)S2(=O)=O,x,x,9,x,x,x
COc1cc(/C=N/NC(=O)c2cccnc2)ccc1OCC(=O)N1CCOCC1,0,-5,14,14,x,x
Cc1noc(C)c1S(=O)(=O)N(C)C[C@@H]1Oc2ccc(NC(=O)Cc3ccccc3)cc2CC(=O)N([C@H](C)CO)C[C@@H]1C,x,x,1,x,x,x
CO[C@H](CN(C)S(=O)(=O)c1ccccc1)[C@H](C)CN(Cc1ccccc1Cl)[C@@H](C)CO,x,x,-1,x,x,x
Cc1cc2cc(C#N)c(NCCNC(=S)NCCCN3CCOCC3)nc2cc1C,i,40*,x,11,+,+
C[C@H](CO)N1C[C@H](C)[C@H](CN(C)C(=O)c2cnccn2)Oc2ncc(-c3ccccc3F)cc2C1=O,x,x,0,x,x,x
O=S(=O)(c1cccc2cccnc12)N1CCN(Cc2ccc(OCCO)cc2)CC1,x,x,1,x,x,x
CC(C)(C)n1nnnc1CN(Cc1ccco1)Cc1cc2cc3c(cc2[nH]c1=O)OCO3,0,46*,-4,21,11,-4
